Results reported in the supplement of paper PMC10849652.
About 8,800 targets were measured; listed, in parts, are those with a hit and a random draw of the rest. About 0.5% of all pairs of compound and target were hits. Unmarked numbers belong to inactive results.

Tests used:
Experiment in all cases: log2 fold change, soluble protein after heating vs DMSO (PISA); higher = thermal stabilisation; K562 lysate, 10 uM; active = over 0.2 and 3.5 SD of the protein, either way, in both replicates (recomputed)
alvocidib = compound: CN1CC[C@H](c2c(O)cc(O)c3c(=O)cc(-c4ccccc4Cl)oc23)[C@H](O)C1 [alvocidib]
Procedure, shortened: (§1)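 Soluble protein was defined as the supernatant remaining after 21,000xg for 90 min, following pooling of heated aliquots and adjustment to 0.5% NP-40 at 4°C. Before that, crude K562 extract at 1 mg/mL protein in PBS pH 7.4 with 1 mM MgCl2 was treated with 10 μM compound for 30 min and heated for 3 min across 48°C-58°C. Quantification used TMTpro 16plex LC-MS/MS with channel sums equalised, and values are log-two fold changes in thermal stability relative to solvent controls from duplicates.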

Tubastatin A = compound: CN1CCc2c(c3ccccc3n2Cc2ccc(C(=O)NO)cc2)C1 [Tubastatin A]
Procedure, shortened: as §1

[1] = compound: CNC(=O)C1=CC=CC=C1NC2=NC(=NC=C2Cl)NC3=C(C=C(C=C3)N4CCOCC4)OC
Procedure, shortened: as §1

defactinib = compound: CNC(=O)c1ccc(Nc2ncc(C(F)(F)F)c(NCc3nccnc3N(C)S(C)(=O)=O)n2)cc1 [defactinib]
Procedure, shortened: as §1

[2] = compound: CNc1nc(-c2ccc3c(N)n[nH]c3c2)cc(N2C[C@@H](C(=O)NC3CCCCC3)CC[C@H]2C)n1
Procedure, shortened: as §1

encorafenib = compound: COC(=O)N[C@@H](C)CNc1nccc(-c2cn(C(C)C)nc2-c2cc(Cl)cc(NS(C)(=O)=O)c2F)n1 [encorafenib]
Procedure, shortened: as §1

[3] = compound: COC(=O)[C@H](CCSC)NC(=O)C1=C(C=C(C=C1)NC[C@H](CS)N)C2=CC=CC=C2
Procedure, shortened: as §1

alisertib = compound: COc1cc(Nc2ncc3c(n2)-c2ccc(Cl)cc2C(c2c(F)cccc2OC)=NC3)ccc1C(=O)O [alisertib]
Procedure, shortened: as §1

[4] = compound: COc1cc2nc(-c3cc(F)ccc3O)nc(N[C@@H]3CNC[C@H]3C(C)(C)O)c2cc1OC
Procedure, shortened: as §1

gefitinib = compound: COc1cc2ncnc(Nc3ccc(F)c(Cl)c3)c2cc1OCCCN1CCOCC1 [gefitinib]
Procedure, shortened: as §1

UniProt P28288, sequence (P28288 whole entry, looked up): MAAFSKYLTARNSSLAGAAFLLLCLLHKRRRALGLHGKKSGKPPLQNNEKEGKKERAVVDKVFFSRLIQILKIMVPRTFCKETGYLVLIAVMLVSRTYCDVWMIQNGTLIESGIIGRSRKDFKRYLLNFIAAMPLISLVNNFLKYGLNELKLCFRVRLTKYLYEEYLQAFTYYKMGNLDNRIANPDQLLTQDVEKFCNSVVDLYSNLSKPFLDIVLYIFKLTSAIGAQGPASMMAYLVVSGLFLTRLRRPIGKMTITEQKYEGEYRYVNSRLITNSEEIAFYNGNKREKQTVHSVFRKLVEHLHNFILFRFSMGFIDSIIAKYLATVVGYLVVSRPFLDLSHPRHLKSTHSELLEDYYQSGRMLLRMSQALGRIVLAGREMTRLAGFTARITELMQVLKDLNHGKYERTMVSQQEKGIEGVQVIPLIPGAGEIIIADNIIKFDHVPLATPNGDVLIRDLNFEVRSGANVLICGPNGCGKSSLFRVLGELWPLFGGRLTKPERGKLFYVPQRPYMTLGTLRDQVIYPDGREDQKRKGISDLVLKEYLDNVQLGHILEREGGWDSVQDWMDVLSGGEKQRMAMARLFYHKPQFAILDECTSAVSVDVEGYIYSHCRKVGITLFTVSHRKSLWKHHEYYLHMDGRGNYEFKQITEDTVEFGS
UniProt Q562R1, sequence (Q562R1 whole entry, looked up): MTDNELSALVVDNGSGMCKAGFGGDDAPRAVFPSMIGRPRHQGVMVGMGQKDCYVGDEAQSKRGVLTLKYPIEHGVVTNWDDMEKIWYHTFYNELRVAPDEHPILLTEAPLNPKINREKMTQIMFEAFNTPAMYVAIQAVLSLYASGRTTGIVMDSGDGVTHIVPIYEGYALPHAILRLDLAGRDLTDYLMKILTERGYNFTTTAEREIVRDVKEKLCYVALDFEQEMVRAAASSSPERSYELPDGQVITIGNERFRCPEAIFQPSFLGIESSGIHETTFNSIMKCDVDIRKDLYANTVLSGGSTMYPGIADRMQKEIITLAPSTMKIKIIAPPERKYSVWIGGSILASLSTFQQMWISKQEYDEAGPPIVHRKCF
UniProt Q9BVK2, sequence (Q9BVK2 whole entry, looked up): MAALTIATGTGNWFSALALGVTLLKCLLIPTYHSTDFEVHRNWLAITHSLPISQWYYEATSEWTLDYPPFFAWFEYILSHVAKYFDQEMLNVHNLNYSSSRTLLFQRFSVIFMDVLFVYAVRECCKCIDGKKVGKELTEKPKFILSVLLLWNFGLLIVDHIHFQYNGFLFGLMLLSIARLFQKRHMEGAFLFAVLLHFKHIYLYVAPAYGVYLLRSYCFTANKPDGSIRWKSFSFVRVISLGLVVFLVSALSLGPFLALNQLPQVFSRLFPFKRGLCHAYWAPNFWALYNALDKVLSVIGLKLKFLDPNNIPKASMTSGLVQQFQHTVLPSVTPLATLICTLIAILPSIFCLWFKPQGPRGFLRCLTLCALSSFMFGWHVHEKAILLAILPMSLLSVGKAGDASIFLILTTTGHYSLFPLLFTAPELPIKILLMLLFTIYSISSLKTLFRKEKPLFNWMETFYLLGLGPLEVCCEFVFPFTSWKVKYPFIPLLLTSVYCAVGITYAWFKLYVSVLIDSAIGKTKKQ
UniProt P55263, sequence (P55263 whole entry, looked up): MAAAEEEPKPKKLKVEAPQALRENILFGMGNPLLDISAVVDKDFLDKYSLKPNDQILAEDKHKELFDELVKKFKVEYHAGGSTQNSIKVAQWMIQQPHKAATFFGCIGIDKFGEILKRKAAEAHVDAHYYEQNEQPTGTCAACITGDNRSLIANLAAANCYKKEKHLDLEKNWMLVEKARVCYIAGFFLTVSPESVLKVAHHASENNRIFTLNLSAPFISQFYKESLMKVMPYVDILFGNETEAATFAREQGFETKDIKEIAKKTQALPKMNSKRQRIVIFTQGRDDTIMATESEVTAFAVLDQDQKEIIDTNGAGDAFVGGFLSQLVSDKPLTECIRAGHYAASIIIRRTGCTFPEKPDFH
UniProt Q9Y6B7, sequence (Q9Y6B7 whole entry, looked up): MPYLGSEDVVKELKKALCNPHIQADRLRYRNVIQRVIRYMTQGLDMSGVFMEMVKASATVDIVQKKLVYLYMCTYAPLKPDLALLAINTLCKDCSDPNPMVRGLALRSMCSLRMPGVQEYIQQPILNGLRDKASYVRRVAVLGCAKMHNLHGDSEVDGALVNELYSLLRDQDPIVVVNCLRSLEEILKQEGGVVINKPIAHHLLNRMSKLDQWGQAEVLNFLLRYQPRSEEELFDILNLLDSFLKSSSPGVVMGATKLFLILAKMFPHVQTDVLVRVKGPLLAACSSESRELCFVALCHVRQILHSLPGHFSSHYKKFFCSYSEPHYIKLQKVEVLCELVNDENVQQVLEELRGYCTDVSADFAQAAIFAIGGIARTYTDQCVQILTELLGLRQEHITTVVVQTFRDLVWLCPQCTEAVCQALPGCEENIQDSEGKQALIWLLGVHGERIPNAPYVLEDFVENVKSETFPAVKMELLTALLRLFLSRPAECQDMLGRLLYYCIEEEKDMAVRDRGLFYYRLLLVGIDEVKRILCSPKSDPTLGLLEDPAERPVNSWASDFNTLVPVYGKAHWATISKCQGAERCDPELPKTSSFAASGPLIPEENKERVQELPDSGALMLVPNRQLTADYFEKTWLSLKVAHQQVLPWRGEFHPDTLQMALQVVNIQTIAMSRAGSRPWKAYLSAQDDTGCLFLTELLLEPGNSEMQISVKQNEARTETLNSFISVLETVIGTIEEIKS
UniProt Q3SY69, sequence (Q3SY69 whole entry, looked up): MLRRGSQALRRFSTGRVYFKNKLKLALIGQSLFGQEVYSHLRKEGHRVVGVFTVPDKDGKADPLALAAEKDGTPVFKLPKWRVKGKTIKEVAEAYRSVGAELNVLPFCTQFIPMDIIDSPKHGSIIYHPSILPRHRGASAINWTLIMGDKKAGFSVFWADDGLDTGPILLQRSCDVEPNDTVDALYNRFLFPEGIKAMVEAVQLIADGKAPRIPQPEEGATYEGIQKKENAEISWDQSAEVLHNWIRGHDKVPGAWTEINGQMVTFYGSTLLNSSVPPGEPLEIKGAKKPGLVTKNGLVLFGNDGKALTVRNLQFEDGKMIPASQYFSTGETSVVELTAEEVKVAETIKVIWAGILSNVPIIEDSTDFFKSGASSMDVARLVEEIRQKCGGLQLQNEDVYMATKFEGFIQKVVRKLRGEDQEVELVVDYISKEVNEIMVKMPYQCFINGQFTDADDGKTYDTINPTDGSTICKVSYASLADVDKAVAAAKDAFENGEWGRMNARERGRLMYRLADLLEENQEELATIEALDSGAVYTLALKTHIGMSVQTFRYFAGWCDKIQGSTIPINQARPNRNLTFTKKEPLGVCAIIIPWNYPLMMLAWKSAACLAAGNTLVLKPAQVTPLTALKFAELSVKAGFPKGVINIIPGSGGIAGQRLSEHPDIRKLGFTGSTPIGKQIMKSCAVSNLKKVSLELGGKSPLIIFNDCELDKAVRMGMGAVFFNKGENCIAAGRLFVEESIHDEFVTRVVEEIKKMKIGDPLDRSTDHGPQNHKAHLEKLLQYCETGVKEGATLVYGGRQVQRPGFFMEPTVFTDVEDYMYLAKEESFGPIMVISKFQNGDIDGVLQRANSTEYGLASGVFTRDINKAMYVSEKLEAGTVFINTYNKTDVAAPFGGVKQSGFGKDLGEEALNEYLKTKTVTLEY
UniProt P27144, sequence (P27144 whole entry, looked up): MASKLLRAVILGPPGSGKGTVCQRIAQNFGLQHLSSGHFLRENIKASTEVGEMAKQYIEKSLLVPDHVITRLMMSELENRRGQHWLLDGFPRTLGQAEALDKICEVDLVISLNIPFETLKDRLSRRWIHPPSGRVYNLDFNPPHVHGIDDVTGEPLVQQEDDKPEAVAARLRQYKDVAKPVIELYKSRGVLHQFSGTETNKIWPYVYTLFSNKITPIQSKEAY
UniProt Q8NB46, sequence (Q8NB46 whole entry, looked up): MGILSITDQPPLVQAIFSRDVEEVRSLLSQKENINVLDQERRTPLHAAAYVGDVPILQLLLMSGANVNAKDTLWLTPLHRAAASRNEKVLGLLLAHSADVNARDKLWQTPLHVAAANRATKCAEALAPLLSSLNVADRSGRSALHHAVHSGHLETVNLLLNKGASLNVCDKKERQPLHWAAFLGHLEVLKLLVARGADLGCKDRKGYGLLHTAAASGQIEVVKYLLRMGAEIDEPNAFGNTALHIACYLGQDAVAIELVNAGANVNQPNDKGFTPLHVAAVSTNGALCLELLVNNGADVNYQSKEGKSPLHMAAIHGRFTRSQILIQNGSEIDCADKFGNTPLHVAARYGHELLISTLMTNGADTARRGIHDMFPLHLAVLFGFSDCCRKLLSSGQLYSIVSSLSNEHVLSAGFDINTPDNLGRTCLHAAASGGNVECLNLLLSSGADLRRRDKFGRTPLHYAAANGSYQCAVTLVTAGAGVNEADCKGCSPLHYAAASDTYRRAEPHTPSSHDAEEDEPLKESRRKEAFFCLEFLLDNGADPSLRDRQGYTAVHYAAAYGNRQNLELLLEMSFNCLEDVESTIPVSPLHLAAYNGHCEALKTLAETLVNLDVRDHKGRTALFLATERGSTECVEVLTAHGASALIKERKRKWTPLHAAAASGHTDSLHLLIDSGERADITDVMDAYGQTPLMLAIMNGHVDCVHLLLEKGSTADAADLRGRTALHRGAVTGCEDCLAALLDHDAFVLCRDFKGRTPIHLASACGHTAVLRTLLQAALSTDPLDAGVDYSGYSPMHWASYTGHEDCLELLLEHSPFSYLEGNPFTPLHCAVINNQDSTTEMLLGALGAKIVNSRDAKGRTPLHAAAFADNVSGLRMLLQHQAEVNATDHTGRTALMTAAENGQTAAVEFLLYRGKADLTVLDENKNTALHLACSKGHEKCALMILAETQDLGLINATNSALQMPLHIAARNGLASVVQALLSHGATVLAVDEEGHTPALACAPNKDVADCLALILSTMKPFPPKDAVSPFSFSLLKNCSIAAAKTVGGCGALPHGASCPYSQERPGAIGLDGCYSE

Target | log2 fold change (alvocidib) | log2 fold change (Tubastatin A) | log2 fold change [1] | log2 fold change (defactinib) | log2 fold change [2] | log2 fold change (encorafenib) | log2 fold change [3] | log2 fold change (alisertib) | log2 fold change [4] | log2 fold change (gefitinib)
ACTBL2 (UniProt Q562R1) | -0.083 | -0.111 | -0.01 | 0.093 | -0.008 | -0.226 | 0.005 | -0.273 | 0.009 | -0.223
ALG8 (UniProt Q9BVK2) | 0.004 | -0.118 | -0.007 | 0.001 | -0.012 | 0.04 | -0.09 | 0.076 | -0.019 | 0.103
ANKRD52 (UniProt Q8NB46) | -0.002 | -0.132 | -0.003 | 0.076 | 0.014 | 0.047 | 0.11 | 0.005 | 0 | 0.039
ADK (UniProt P55263) | 0.246 | -0.025 | 0.178 | 0.026 | 0 | -0.048 | 0.068 | -0.063 | -0.015 | 0.158
ABCD3 (UniProt P28288) | -0.064 | 0.1 | -0.114 | -0.019 | -0.048 | 0.028 | 0.444 (active) | 0.044 | -0.013 | 0.145
ACACB (UniProt O00763) | -0.04 | -0.153 | 0.007 | 0.019 | -0.043 | 0.127 | -0.156 | 0.016 | 0.006 | 0.006
ALDH1L2 (UniProt Q3SY69) | -0.04 | -0.03 | -0.028 | -0.04 | -0.021 | -0.002 | 0.288 (active) | -0.039 | 0.039 | 0.017
ARHGAP25 isoform 4 (UniProt P42331) | -0.032 | -0.122 | 0.04 | 0.055 | 0.054 | -0.009 | 0.038 | 0.012 | -0.004 | -0.009
ABHD17B (UniProt Q5VST6) | 0 | -0.016 | -0.003 | 0.064 | -0.099 | 0.059 | -0.642 (active) | 0.06 | -0.011 | 0.043
ASNS (UniProt P08243) | 0.019 | -0.025 | -0.036 | 0.006 | 0.027 | -0.009 | -0.12 | 0.019 | 0.009 | 0.004
AK4 (UniProt P27144) | 0.025 | 0.036 | -0.008 | 0.003 | 0.009 | 0.006 | -0.07 | 0.026 | -0.034 | -0.043
AP3D1 isoform 5 (UniProt O14617) | -0.02 | -0.048 | 0.018 | 0.033 | 0.03 | 0.026 | -0.028 | -0.009 | 0.004 | -0.014
APOB (UniProt P04114) | -0.078 | 0.099 | -0.021 | -0.04 | 0.264 | -0.008 | 0.003 | -0.024 | 0.023 | 0.014
AP4B1 (UniProt Q9Y6B7) | -0.053 | -0.021 | -0.051 | -0.001 | 0.041 | 0.057 | -0.01 | -0.014 | -0.121 | 0.031
